Experiment in all cases: yeast three-hybrid, YBZ-1, SC-Leu-His + 0.5 mM 3-AT, 4 days
Details in all cases: tags: N-Gal4 AD-HA kept; label: inside an RPR1-promoter hybrid RNA with tandem MS2 sites; ssRNA

The target in one assay is PUM1 PUF domain R3-LSC (Homo sapiens, UniProt Q14671 828-1176, C935L;R936S;Q939C). The procedure, abridged:
(§1)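 Each repeat of the Pumilio-1 PUF domain was randomized at its three base-contacting residues, and these libraries were co-expressed from a centromeric plasmid with matching RNA elements in strain YBZ-1. After four days on SC-Leu (input) or SC-Leu-His + 0.5 mM 3-AT (selection), the repeat regions were PCR-amplified and Illumina-sequenced. The interaction score compares variant frequency between input and selection as a log change, computed in log2 with a pseudocount of 1 for absent variants.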

Another assay deals with PUM1 PUF domain R3-MSR (Homo sapiens, UniProt Q14671 828-1176, C935M;R936S;Q939R). The procedure, abridged: as §1
The next assay concerns the target PUM1 PUF domain R3-ARS (Homo sapiens, UniProt Q14671 828-1176, C935A;Q939S). The gist of the method: as §1
The target of another assay is PUM1 PUF domain R1-RGV (Homo sapiens, UniProt Q14671 828-1176, S863R;R864G;Q867V). The procedure, abridged: as §1
Another assay has as its target PUM1 PUF domain R5-FHK (Homo sapiens, UniProt Q14671 828-1176, C1007F;R1008H;Q1011K). The gist of the method:
as §1

A further assay concerns the target PUM1 PUF domain R5-KHH (Homo sapiens, UniProt Q14671 828-1176, C1007K;R1008H;Q1011H). The gist of the method: as §1
Another assay concerns the target PUM1 PUF domain R4-MHW (Homo sapiens, UniProt Q14671 828-1176, N971M;Q975W). The gist of the method: as §1
The next assay concerns the target PUM1 PUF domain R4-WAA (Homo sapiens, UniProt Q14671 828-1176, N971W;H972A;Q975A). The gist of the method: as §1
A further assay has as its target PUM1 PUF domain R4-PHS (Homo sapiens, UniProt Q14671 828-1176, N971P;Q975S). The gist of the method:
as §1

A further assay deals with PUM1 PUF domain R7-KRC (Homo sapiens, UniProt Q14671 828-1176, S1079K;N1080R;E1083C). The procedure, abridged: as §1
For another assay, the target named is PUM1 PUF domain R7-RSV (Homo sapiens, UniProt Q14671 828-1176, S1079R;N1080S;E1083V). The gist of the method:
as §1

The target in another assay is PUM1 PUF domain R5-FRW (Homo sapiens, UniProt Q14671 828-1176, C1007F;Q1011W). The gist of the method: as §1
A further assay has as its target PUM1 PUF domain R5-GTQ (Homo sapiens, UniProt Q14671 828-1176, C1007G;R1008T). The gist of the method:
as §1

The target of a further assay is PUM1 PUF domain R2-RRH (Homo sapiens, UniProt Q14671 828-1176, N899R;Y900R;Q903H). The gist of the method:
as §1

Another assay deals with PUM1 PUF domain R7-RGF (Homo sapiens, UniProt Q14671 828-1176, S1079R;N1080G;E1083F). The gist of the method:
as §1

For a further assay, the target named is PUM1 PUF domain R7-LNG (Homo sapiens, UniProt Q14671 828-1176, S1079L;E1083G). The procedure, abridged:
as §1

A further assay has as its target PUM1 PUF domain R4-DRC (Homo sapiens, UniProt Q14671 828-1176, N971D;H972R;Q975C). The procedure, abridged: as §1
The target of a further assay is T1, PUM1 PUF domain R6-VFI (Homo sapiens, UniProt Q14671 828-1176, N1043V;Y1044F;Q1047I).
T1 sequence: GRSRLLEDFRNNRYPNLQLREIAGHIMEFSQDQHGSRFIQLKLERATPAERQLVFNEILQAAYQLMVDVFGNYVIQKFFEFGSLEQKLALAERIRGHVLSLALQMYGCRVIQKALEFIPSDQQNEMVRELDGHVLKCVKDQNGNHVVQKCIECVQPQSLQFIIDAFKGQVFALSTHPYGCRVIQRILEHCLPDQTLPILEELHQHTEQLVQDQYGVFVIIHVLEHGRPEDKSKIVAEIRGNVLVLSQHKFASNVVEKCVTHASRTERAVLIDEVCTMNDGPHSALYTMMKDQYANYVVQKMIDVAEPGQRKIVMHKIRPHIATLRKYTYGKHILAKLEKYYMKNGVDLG
The gist of the method: as §1

The target in the next assay is PUM1 PUF domain R4-API (Homo sapiens, UniProt Q14671 828-1176, N971A;H972P;Q975I). The gist of the method: as §1
In the next assay the target is PUM1 PUF domain R4-DRG (Homo sapiens, UniProt Q14671 828-1176, N971D;H972R;Q975G). The gist of the method: as §1

For “GGCUAGAACUAGUGGAUCCCCCGGCGCCCGGCGGCUCGAGCCCGGGUAAGUGUAAUUAGUCUGCAUGCCGCCGGGCGCCAUGCCUGCAGGUCGACUCUAGAAAACAUG”, the binding signal with PUM1 PUF domain R3-LSC is 2.84 log2 enrichment (interaction score); with PUM1 PUF domain R3-MSR, 2.82 log2 enrichment (interaction score); with PUM1 PUF domain R3-ARS it was 1.78 log2 enrichment (interaction score).

For “GGCUAGAACUAGUGGAUCCCCCGGCGCCCGGCGGCUCGAGCCCGGGUAAGUGUAAAUCGUCUGCAUGCCGCCGGGCGCCAUGCCUGCAGGUCGACUCUAGAAAACAUG”, the binding signal with PUM1 PUF domain R1-RGV is 2.51 log2 enrichment (interaction score).

As to “GGCUAGAACUAGUGGAUCCCCCGGCGCCCGGCGGCUCGAGCCCGGGUAAGUGUGAAUAGUCUGCAUGCCGCCGGGCGCCAUGCCUGCAGGUCGACUCUAGAAAACAUG”, the binding signal in the assay with PUM1 PUF domain R5-FHK was 3.51 log2 enrichment (interaction score); with PUM1 PUF domain R5-KHH, 2.08 log2 enrichment (interaction score).

For “GGCUAGAACUAGUGGAUCCCCCGGCGCCCGGCGGCUCGAGCCCGGGUAAGUGUAUAUAGUCUGCAUGCCGCCGGGCGCCAUGCCUGCAGGUCGACUCUAGAAAACAUG”, the values for the binding signal with PUM1 PUF domain R4-MHW, with PUM1 PUF domain R4-WAA and with PUM1 PUF domain R4-PHS were 3.93 log2 enrichment (interaction score), 4.4 log2 enrichment (interaction score) and 7.03 log2 enrichment (interaction score), respectively.

Consider “GGCUAGAACUAGUGGAUCCCCCGGCGCCCGGCGGCUCGAGCCCGGGUAAGUCUAAAUAGUCUGCAUGCCGCCGGGCGCCAUGCCUGCAGGUCGACUCUAGAAAACAUG”, for which the binding signal was 4.66 log2 enrichment (interaction score) in the assay with PUM1 PUF domain R7-KRC and 1.68 log2 enrichment (interaction score) in the assay with PUM1 PUF domain R7-RSV.

Turning to “GGCUAGAACUAGUGGAUCCCCCGGCGCCCGGCGGCUCGAGCCCGGGUAAGUGUUAAUAGUCUGCAUGCCGCCGGGCGCCAUGCCUGCAGGUCGACUCUAGAAAACAUG”, the binding signal with PUM1 PUF domain R5-FRW is 3.35 log2 enrichment (interaction score); with PUM1 PUF domain R5-FHK, 4.76 log2 enrichment (interaction score); with PUM1 PUF domain R5-GTQ it was 2.42 log2 enrichment (interaction score).

In the case of “GGCUAGAACUAGUGGAUCCCCCGGCGCCCGGCGGCUCGAGCCCGGGUAAGUGUAAAUUGUCUGCAUGCCGCCGGGCGCCAUGCCUGCAGGUCGACUCUAGAAAACAUG”, the binding signal in the assay with PUM1 PUF domain R1-RGV is 2.5 log2 enrichment (interaction score).

Consider “GGCUAGAACUAGUGGAUCCCCCGGCGCCCGGCGGCUCGAGCCCGGGUAAGUGUAAAAAGUCUGCAUGCCGCCGGGCGCCAUGCCUGCAGGUCGACUCUAGAAAACAUG”, for which the binding signal in the assay with PUM1 PUF domain R2-RRH was 0.36 log2 enrichment (interaction score).

“GGCUAGAACUAGUGGAUCCCCCGGCGCCCGGCGGCUCGAGCCCGGGUAAGUUUAAAUAGUCUGCAUGCCGCCGGGCGCCAUGCCUGCAGGUCGACUCUAGAAAACAUG”: the results for the binding signal in the assay with PUM1 PUF domain R7-RGF, in the assay with PUM1 PUF domain R7-RSV and with PUM1 PUF domain R7-LNG were 3.87 log2 enrichment (interaction score), 2.32 log2 enrichment (interaction score) and 6.18 log2 enrichment (interaction score), respectively.

Regarding “GGCUAGAACUAGUGGAUCCCCCGGCGCCCGGCGGCUCGAGCCCGGGUAAGUGUCAAUAGUCUGCAUGCCGCCGGGCGCCAUGCCUGCAGGUCGACUCUAGAAAACAUG”, in the assay with PUM1 PUF domain R5-FRW, the binding signal was 3.47 log2 enrichment (interaction score).

Consider “GGCUAGAACUAGUGGAUCCCCCGGCGCCCGGCGGCUCGAGCCCGGGUAAGUGUAAGUAGUCUGCAUGCCGCCGGGCGCCAUGCCUGCAGGUCGACUCUAGAAAACAUG”, for which the figures for the binding signal with PUM1 PUF domain R3-MSR and with PUM1 PUF domain R3-ARS were 3.44 log2 enrichment (interaction score) and 0.93 log2 enrichment (interaction score), respectively.

As for “GGCUAGAACUAGUGGAUCCCCCGGCGCCCGGCGGCUCGAGCCCGGGUAAGUGUAAAUAGUCUGCAUGCCGCCGGGCGCCAUGCCUGCAGGUCGACUCUAGAAAACAUG”, the binding signal in the assay with PUM1 PUF domain R5-FRW is 1.07 log2 enrichment (interaction score); with PUM1 PUF domain R4-DRC, 5.15 log2 enrichment (interaction score); with PUM1 PUF domain R6-VFI, 3.71 log2 enrichment (interaction score); with PUM1 PUF domain R4-WAA, 1.39 log2 enrichment (interaction score); with PUM1 PUF domain R4-PHS, 5.43 log2 enrichment (interaction score); with PUM1 PUF domain R4-API, 3.05 log2 enrichment (interaction score). Moreover, the figures for the binding signal with PUM1 PUF domain R3-ARS, with PUM1 PUF domain R4-DRG and in the assay with PUM1 PUF domain R5-GTQ were 4.04 log2 enrichment (interaction score), 2.71 log2 enrichment (interaction score) and 2.12 log2 enrichment (interaction score), respectively.

In the case of “GGCUAGAACUAGUGGAUCCCCCGGCGCCCGGCGGCUCGAGCCCGGGUAAGUGUAAAGAGUCUGCAUGCCGCCGGGCGCCAUGCCUGCAGGUCGACUCUAGAAAACAUG”, in the assay with PUM1 PUF domain R2-RRH, the binding signal was 3.09 log2 enrichment (interaction score).

For the origin of these results see publication PMC8384837, “Expanding the binding specificity for RNA recognition by a PUF domain”.
